From PubChem BioAssay (NCI) come the findings set out here.

About 83,000 compounds went through this panel and 20% of them were active in at least one assay; those are over-represented in the sample as a whole.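 Treatment: one concentration, 48 hours, 96-well format. Scoring: percent growth, with anything below 10 considered active.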 Values without a mark were called inactive. The source made the active and inactive calls.

Holding throughout (assay): NCI-60 one-dose screen, 48 h (100 = growth as untreated, 0 = no growth, -100 = all killed)
Holding throughout (conditions): 10 µM

Assay [1] has as its system DU-145 prostate.
In assay [2] the test system is K-562 leukemia.
Assay [3] has as its system MALME-3M melanoma.
The subject of assay [4] is MDA-MB-231 breast.
Assay [5] deals with RXF 393 renal.
The subject of assay [6] is SF-268 CNS.
Assay [7] has as its system SF-295 CNS.
Assay [8] relates to SF-539 CNS.
The subject of assay [9] is UACC-257 melanoma.
Assay [10] has as its system M14 melanoma.

Turning to `COc1cc2c(cc1OC)CN(CCCCOc1cc(O)c3c(=O)cc(-c4ccccc4)oc3c1)CC2`, the growth in [1] is 80.3%; in assay [2], -6.81% (active); in [3], -68.6% (active); in assay [4], 38.5%; in [5] it was 29.8%; in [6], 65.9%. Further, the growth is 26.2% in [7], 48.7% in assay [8], 5.33% (active) in [9] and -21% (active) in [10].

For the compound `COc1ccc(C(=O)Nc2ccc(-c3ccc4c(c3)NC(=O)/C4=C\c3ccc[nH]3)cc2)cc1`, the growth in [1] was -25.7% (active); in assay [2], 67.5%; in assay [3] it was 50.9%; in [4] it was 25.6%; in assay [5], 8.7% (active); in [6] it was 0.17% (active). Also, the growth was -76.1% (active) in assay [7], 76.8% in [8], 77.5% in assay [9] and 28.1% in [10].

On to `COc1ccc(N(C)c2cc(C#N)nc3ccccc23)cc1/C=C/C(=O)NO`, for which the growth in assay [1] was 16.7%; in assay [2] it was 4.1% (active); in [3] it was -56.5% (active); in [4], -73.5% (active); in assay [5], -82.2% (active); in assay [6] it was -30% (active). Besides, the growth was -73.8% (active) in [7], -89.6% (active) in assay [8], -26.2% (active) in [9] and 2.45% (active) in assay [10].

With `O=C1NC(=NC23CC4CC(CC(C4)C2)C3)N/C1=C\c1ccc2ncccc2n1`, the growth was 2.14% (active) in [1]; 13.6% in assay [2]; -41.3% (active) in assay [3]; -18.5% (active) in assay [4]; -78.1% (active) in assay [5]; -29.8% (active) in assay [6]. Further, the growth in assay [7] was -27.5% (active); in assay [8], -77.7% (active); in [9] it was -4.23% (active); in assay [10] it was 14.5%.

With `O=C(O)CCCCCCCCCCN1C(=O)/C(=C/c2cnc(-c3ccccc3)s2)SC1=S`, the growth in [1] was 80.4%; in [2], 23.6%; in [3] it was 103%; in assay [4], 100%; in assay [5] it was 116%; in [6] it was 112%. For the same compound, the growth is 83.3% in assay [7], 110% in assay [8], 101% in [9] and 101% in [10].

Regarding `CO[C@H]1CSS[C@@H]1Cn1nc(-c2ccc(Oc3ccccc3)cc2)c2c(N)ncnc21`, the growth in [1] was 38.3%; in [2] it was 7.28% (active); in assay [3], -38.2% (active); in assay [4], 9.69% (active); in assay [5] it was 18.6%; in assay [6], 32.4%. The growth in assay [7] was 35.4%; in assay [8], 36.1%; in assay [9], -3.47% (active); in assay [10] it was -93% (active).

On to `Cc1ccc(F)cc1N/C=c1\s/c(=C(\C#N)C(=O)Nc2ccccc2)n(-c2ccccc2)c1=O`, for which the growth was 54.5% in [1]; 83.4% in assay [2]; 53% in assay [3]; 2.68% (active) in [4]; 6.54% (active) in [5]; 69.5% in [6]. Also, the growth in assay [7] was 47.8%; in assay [8] it was 27%; in [9], 99%; in [10], 82.4%.

Regarding `C=CC(=O)Nc1ccc(C(=O)/C=C/c2ccc(N(C)CCF)cc2)c(O)c1`, the growth in assay [1] was -51.2% (active); in [2] it was 9.77% (active); in [3], -50.1% (active); in [4], 17%; in [5] it was -82.4% (active); in assay [6], -19.7% (active). Moreover, the growth was -4.58% (active) in assay [7], -81.5% (active) in assay [8], -61.6% (active) in assay [9] and -56.3% (active) in [10].

As to `CC1=C(C(=O)OC(C)C)C(c2ccc(O)cc2)NC(=S)N1` (stereo not given), the growth in assay [1] is 100%; in assay [2], 95.2%; in assay [3], 105%; in assay [4], 100%; in assay [5], 97.3%; in assay [6], 111%. For the same compound, the growth is 96.6% in assay [7], 98.2% in assay [8], 121% in assay [9] and 97% in assay [10].

With `O=C1Nc2ccc(F)cc2/C1=C/c1cccc(OCc2ccccn2)c1`, the growth in assay [1] was 42.5%; in assay [2] it was 4.79% (active); in assay [3] it was 54.1%; in assay [4], 30.7%; in [5] it was 28.3%; in assay [6], 23.4%. The growth was 24.3% in [7], 35.5% in assay [8], 44.1% in [9] and 36.3% in assay [10].

As to `O=C(c1ccc(O)cc1)C1[C@H](c2ccc(Br)cc2)[C@@H](c2ccccc2)NC12C(=O)Nc1ccc(Br)cc12` (stereo not given in full), the growth in [1] was 9.58% (active); in [2], 3.5% (active); in assay [3], -49.3% (active); in assay [4], -67.7% (active); in assay [5], -62.9% (active); in assay [6], 10.6%. Besides, the growth in [7] was -22.7% (active); in assay [8] it was -17.8% (active); in assay [9] it was 49.1%; in assay [10], 14.8%.

Consider `Nc1nnc(-c2c[nH]c3ccc(F)cc23)c(-c2c[nH]c3ncccc23)n1`, for which the growth in [1] was 82%; in assay [2], 31.9%; in [3], 71.6%; in assay [4] it was 39.1%; in assay [5], 82.8%; in assay [6], 80.2%. The growth was 36.6% in assay [7], 30% in [8], 105% in assay [9] and 63.5% in assay [10].

For the compound `COc1ccccc1[C@H]1C(C(=O)c2ccc(Cl)cc2)C2(N[C@@H]1c1ccccc1)C(=O)Nc1ccc(Cl)cc12` (stereo not given in full), the growth in assay [1] is 10.5%; in assay [2], 1.21% (active); in assay [3], -24.8% (active); in [4], 4.86% (active); in assay [5], -29.4% (active); in [6], 26.3%. The growth in [7] is 2.46% (active); in assay [8], -16.6% (active); in assay [9], 22.4%; in assay [10] it was 28.4%.
